# Screening results as filed in PubChem.
# In the library only some 0.93% were active in any assay of this set; here they are far more common.
# TRPML1 inh = inhibitors of human TRPML1 channel; Q9GZU1; TRPML1-inducible cells, Ca2+ dye fluorescence, FDSS; stronger effect = lower value; inhibition of EC80 agonist-evoked calcium signal; activity change, negative = inhibition, % (concentration not given with the values); 390,000 tested, 0.02% active; AID 624415; in the data active = activity change below about -50%; inconclusive = between about -30% and that limit;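 note: stimulus is agonist 54-4 at its EC80 concentration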
# Target sequence (Q9GZU1 whole entry, looked up): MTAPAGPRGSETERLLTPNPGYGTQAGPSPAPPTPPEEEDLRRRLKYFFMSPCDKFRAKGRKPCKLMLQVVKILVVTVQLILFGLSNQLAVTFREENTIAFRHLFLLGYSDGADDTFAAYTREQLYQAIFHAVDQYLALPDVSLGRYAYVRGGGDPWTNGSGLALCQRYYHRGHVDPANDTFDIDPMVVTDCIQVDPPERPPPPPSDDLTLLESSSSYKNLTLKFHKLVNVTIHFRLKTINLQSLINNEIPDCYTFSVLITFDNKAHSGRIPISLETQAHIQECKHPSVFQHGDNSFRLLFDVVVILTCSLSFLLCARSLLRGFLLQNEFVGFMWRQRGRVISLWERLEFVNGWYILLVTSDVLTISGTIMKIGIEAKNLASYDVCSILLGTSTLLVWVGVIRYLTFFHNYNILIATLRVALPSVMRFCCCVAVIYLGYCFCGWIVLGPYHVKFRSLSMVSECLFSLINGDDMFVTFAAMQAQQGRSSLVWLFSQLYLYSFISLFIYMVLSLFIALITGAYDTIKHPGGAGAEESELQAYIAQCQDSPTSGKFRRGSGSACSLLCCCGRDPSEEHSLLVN
#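 Tet-induced TRPML1-DL cells loaded with Ca8 no-wash calcium dye were read kinetically on FDSS. Compound addition was followed by EC80 agonist 54-4 (4 uM final); inhibition was read over 110 s.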
# TRHR agonist-1 = TRH receptor (human) agonism. P34981. TRHR cells, calcium flux fluo-8, FDSS agonist mode. activation, % at 2 µM. 360,000 tested, 0.18% active. AID 493084; in the data active = activation above about 30%
#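 In this calcium-flux screen, cells bearing human TRHR are dye-loaded with fluo-8, baselined for 10 cycles, then exposed to library compounds; positive kinetic calcium responses during the agonist phase mark hits, with TRH as control.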
# PTHR1 agonist = PTHR1 (human) receptor agonism; HEK293 GP2 PTHR1 cells, GloSensor cAMP luminescence, 1 h; Potency, µM (titrated, usually from 115 µM), most hits filed as activators; 410,000 tested, 0.075% active; Q03431; note: nearly all actives have a fitted effect of over 55% in size
#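 HEK-293-derived GP2 cells expressing PTHR1 and a GloSensor cAMP reporter, 3,000/well, plated overnight, given luciferin plus IBMX (each 0.5 mM as added) for 1 h at 37 °C, then compound for 1 h at 37 °C. Luminescence was read after 15 min at room temperature.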
# GLP1R cytotox = cytotoxicity counter-screen for GLP-1 receptor inverse agonists; AID 624418; Potency, µM (highest dose often 38.3 µM), hits mostly inhibitors; HEK293 cAMP-luciferase reporter cells, luminescence, 24 h; 410,000 tested, 0.13% active;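 note: loss of luciferase light is scored as toxicity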
#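 1536-well qHTS counterscreen of the MLSMR; 200 cells/uL, 12 h pre-incubation, 23 nL cpd, 24 h at 37 deg C 5% CO2, luciferase detection reagent, 12 min RT, luminescence. Inhibition = undesired.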
# TRHR enhancer-1 = allosteric enhancers of human TRH receptor. P34981. 360,000 tested, 0.66% active. AID 493056. enhancement, % at 2 µM. TRHR cells, fluo-8 calcium fluorescence, EC20 TRH enhancement; in the data active = enhancement above about 30%
#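 Enhancer read-out: after compound pinning and an initial kinetic agonist-mode read, an EC20 of TRH (10 nM final) was injected and fluo-8 calcium signal (Ex 480/Em 530) followed at 1 s/cycle for 100 cycles in TRHR-expressing cells.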
# TRPML1 agonist = agonists of human TRPML1 channel. Q9GZU1. AID 624414. TRPML1-expressing cells, Ca2+ dye fluorescence, FDSS. activation, % (no concentration beside the values). 410,000 tested, 0.12% active; in the data active = activation above about 50%; inconclusive = mostly about 30% to 49%
#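 Kinetic FDSS Ca2+ read in Tet-induced TRPML1-DL cells (ABD Ca8 dye plus quencher, 45-90 min RT loading): baseline, then compound, then 110 s agonist window; EC80 agonist 54-4 at 4uM final added afterwards for a 110 s antagonist window.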
# TRHR enhancer-2 = confirmation of human TRH receptor allosteric enhancers; 970 tested, under 10 active; shares compounds with TRHR enhancer-1; activity change, negative = inhibition, % at 46.1 µM; TRH receptor cell assay, enhancer confirmation qHTS;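 note: compound effect scored on response to added TRH at EC20 of 10 nM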
# TRHR agonist-2 = confirmation of human TRH receptor agonists. Potency, µM (titrated, usually from 46.1 µM), actives largely listed as activators. TRHR-expressing cells, agonist activation read-out. 970 tested, 8% active. shares compounds with TRHR enhancer-1; note: nearly all actives have a fitted effect of over 75% in size
# Hits are given with their value; 0 = inactive; ? = inconclusive; - = no result given; ! = repeats disagree. Unless noted, calls come from the whole dose curve; as a rule, active = well fitted curve in the direction sought with a large enough effect; inconclusive = small, poorly fitted or top-dose-only effect, or another doubt; inactive = no such curve, though single readings can be large; an effect the other way counts as inactive or inconclusive.
SMILES,TRPML1 inh,TRHR agonist-1,PTHR1 agonist,GLP1R cytotox,TRHR enhancer-1,TRPML1 agonist,TRHR enhancer-2,TRHR agonist-2
Cc1cccc(-c2ocnc2C(=O)Nc2ccccc2NC(=O)c2ccccn2)c1,0,0,0,?,0,0,-,-
Cc1cc2oc(C(=O)Nc3cccc(-c4nc5ccccc5o4)c3)c(C)c2cc1Cl,0,0,0,0,33,0,-,-
CC(C)c1ccc(NC(=O)c2cc3c([nH]c2=O)CC(C)(C)CC3=O)cc1,-,-,-,-,-,0,-,-
CCCOC1CCCN(C(=O)c2ccc(OC3CCN(C(=O)COC)CC3)cc2)C1 (centres undefined),0,0,0,10µM,0,0,-,-
O=C(N/N=C/c1cc(Cl)cc(Cl)c1O)c1ccncc1,0,40,0,0,0,0,?,21µM
Cc1ccc(S(=O)(=O)N2CCN(C(=O)C3COc4ccccc4O3)CC2)cc1C (centres undefined),0,0,0,0,0,0,-,-
CCOC(=O)c1c(C)sc(-c2c(-c3cccc(Cl)c3)[nH]c3c2c(=O)n(C)c(=O)n3C)c1O,0,169.3,0,0,0,?,-,-
COc1ccc(/C=N/Nc2nnc(-c3ncc[nH]3)c3ccccc23)cc1,0,0,0,0,0,0,-,-
C/C=C/c1ccc(OCCCCNCc2ccco2)c(OC)c1,0,0,0,0,69,0,?,?
COc1ccc(C2/C=C\CN(S(=O)(=O)CC34CCC(CC3=O)C4(C)C)CC(=O)N2Cc2ccc(F)cc2)cc1 (centres undefined),0,-,-,-,-,0,-,-
Cc1cc(C)cc(NC(=O)c2cc(S(=O)(=O)N3CCCCCC3)cn2C)c1,0,0,0,0,0,0,-,-
Cc1c(C)c2ccc(OCC(=O)NCCCn3ccnc3)cc2oc1=O,0,0,0,0,43,0,0,0
CC(C(=O)N1CC2(C)CC1CC(C)(C)C2)N1C(=O)c2ccccc2C1=O (centres undefined),0,0,0,0,46,0,0,0
COc1ccc([S+](=O)([O-])N2CCN([S+](=O)([O-])c3ccc4c(c3)OCCO4)CC2)c(OC)c1,-,0,-,-,0,-,-,-
COc1cc(/C=C(\C#N)c2nn(CCO)c(N)c2C#N)cc(OC)c1OC,0,0,0,0,33.1,0,-,-
CC(C)c1ccc(N(CC(=O)NCCCN2CCOCC2)S(=O)(=O)c2ccccc2)cc1,0,0,0,0,48.0,0,0,0
COC(=O)C1=NN(C(=O)c2ccc(Cl)cc2)C(O)(c2ccccc2)C1 (centres undefined),0,46.5,0,0,0,0,0,18.4µM
CCCCn1nc(-c2ccccc2)c2nc3ccccc3nc21,-,0,-,-,0,-,-,-
O=C(/C=C/c1ccccc1)NC(N1CCOCC1)C(Cl)(Cl)Cl (centres undefined),0,0,0,0,45.4,0,0,0
Cc1oc(-c2cccc(F)c2)nc1CN1CCCN(C(=O)c2ccco2)CC1,0,0,0,0,0,0,-,-
O=C(c1cn(CC(=O)N2CCCCC2)c2ccccc12)C1CC1,0,0,0,0,51,0,0,0
CC(=O)Nc1ccc(/C=C/c2ccnc3ccccc23)cc1,-,-,-,-,-,0,-,-
CCN(C(=O)Cn1nc(C(=O)O)c2ccccc2c1=O)C1CCCCC1,0,0,0,0,44,0,0,0
Cc1ccc(NC(=O)CSCC(=O)NCc2ccco2)cc1,0,0,0,0,46,0,0,0
CC(C)NS(=O)(=O)c1ccc(NC(=O)C(C)OC(=O)CCC2CCCCC2)cc1 (centres undefined),0,0,0,0,0,0,-,-
SMILES,TRPML1 inh,TRHR agonist-1,PTHR1 agonist,GLP1R cytotox,TRHR enhancer-1,TRPML1 agonist,TRHR enhancer-2,TRHR agonist-2
CCn1c2ccccc2c2cc(CNCCCN3CCOCC3)ccc21,0,0,0,?,43,0,0,0
CCN(CC)S(=O)(=O)c1ccc(NC(=O)CSc2nnc3c(n2)[nH]c2ccccc23)cc1,-,-,-,-,-,0,-,-
CCOc1ccccc1N(CC(=O)N1CCOCC1)S(=O)(=O)c1ccc(SC)cc1,0,92,0,0,0,105,0,2.1µM
O=S(=O)(c1ccccc1)c1nc(-c2cccc(Cl)c2)oc1NCc1ccccc1,0,0,0,0,0,0,-,-
CCOC1=C/C(=C/c2c(N)n3nc(CC(=O)N4CCCCC4)sc3nc2=O)C=CC1=O,0,61,0,0,0,0,0,16µM
COc1ccc2nc(NC(=O)C3CC(=O)N(c4ccc5c(c4)OCCO5)C3)sc2c1 (centres undefined),0,0,0,0,49,0,?,0
CN1/C(=C\C=C2/C(=O)Oc3ccccc3C2=O)C(C)(C)c2ccccc21,0,217,0,0,0,99,-,-
COc1ccc(CN2CCN(CCCc3ccccc3)C(CCO)C2)c(OC)c1 (centres undefined),0,0,0,0,0,0,-,-
Cc1c(/C=N/O)c2ccccn2c1C=O,0,0,0,0,60,0,0,0
COc1ccc(NC(=O)C(OC(=O)CNC(=O)c2ccccc2)c2ccccc2)cc1Cl (centres undefined),-,0,-,-,0,-,-,-
CC(C)(C)OC(=O)N1CCC(c2c(C(=O)N3CCN(C4CCCCC4)CC3)cnn2-c2ccccc2)CC1,0,0,0,0,0,0,-,-
O=C(C[N+]1(CCO)CCOCC1)c1cccs1,-,-,-,-,-,0,-,-
O=C(O)c1cc2cccc([N+](=O)[O-])c2[nH]1,-,-,-,-,-,0,-,-
O=C(CN1CCC(C(=O)c2ccc3c(c2)OCCO3)CC1)Nc1ccccc1F,0,0,0,0,48,0,0,0
CC1=CC(C)(C)N2C(=O)C3(C(C#N)=C(N)OC4=C3C(=O)CC(C)(C)C4)c3cccc1c32 (centres undefined),-,0,-,-,0,-,-,-
NC(=O)c1ccc(Oc2ccc(Cl)cc2)c([N+](=O)[O-])c1,0,0,0,0,0,0,-,-
COc1cc(Cl)c(CC(=O)NO)cc1OC,-,-,-,-,-,0,-,-
COc1cccc(NC(=O)CNS(=O)(=O)c2ccc(Cl)cc2)c1,0,0,0,0,0,0,-,-
CCCCCCCCC(=O)N/N=C/c1ccccn1,0,0,0,?,0,0,-,-
O=[N+]([O-])c1ccccc1S(=O)(=O)Nc1cccc(-c2ccc3nncn3n2)c1,0,0,0,0,46,0,0,0
COc1ccc(Oc2nccc(OC)c2C#N)cc1,0,0,0,0,43,0,0,0
CCCCN(CCCC)c1ccc(C=Nc2ccc(/C=C/c3ccnc4ccccc34)cc2)cc1C,-,-,-,-,-,0,-,-
COc1ccc(/C=C2\OC(=S)N(C)C2=O)cc1,0,0,0,0,0,0,-,-
CC1CCN(S(=O)(=O)c2cccc(S(=O)(=O)N3CCOCC3)c2)CC1,0,0,0,0,0,0,-,-
COc1ccc(CN(C)C(=O)C2CC(=O)N(c3ccc4c(c3)OCCO4)C2)c(OC)c1 (centres undefined),0,0,0,0,65,0,0,0
